# Measurements reported in PubChem BioAssay AID652054 (National Center for Advancing Translational Sciences (NCATS), 2013).
# Among all 360,000 compounds or so, about 9,100 (2.5%) were called active. About 4% were inconclusive and are not listed. The full list was thinned out, with actives kept by preference. Values without a mark were called inactive. Rule as the data show it: active = max response below about -50%; inconclusive = no clear call, values can overlap the other calls; inactive = above that.
# Target: D(3) dopamine receptor (Homo sapiens) (UniProt P35462)
# Assay: qHTS of D3 Dopamine Receptor Antagonist: qHTS
# Details: D3R cells, DiscoveRx beta-arrestin luminescence, antagonist mode; active compounds read low
# Source text: D3 DARs represent a very important target for the treatment of several neuropsychiatric disorders. Indeed, one of the most promising therapeutic applications for the D3 DAR is in the area of addiction and related disorders. […] These findings have been observed with a number of addictive substances including cocaine, amphetamine, nicotine, and alcohol. […] Antagonism of the D3 DAR may also be therapeutic in the treatment of schizophrenia or psychosis. […] Since the D3 DAR is expressed in areas of the CNS associated with the control of mood and emotion, it has been hypothesized that selective antagonism of the D3 DAR may be effective in treating psychosis without inducing the motor side effects typically seen with D2 DAR antagonists.
# This part of the project aims to discover novel antagonist.
# NIH Chemical Genomics Center [NCGC]
# NIH Molecular Libraries Probe Centers Network [MLPCN]
# Assay Submitter (PI): David Sibley, NINDS
# Freshly passaged cells are plated in 1536 well white, solid bottom plates at a density of 1500 cells/well in 3microl of complete media. After an overnight incubation at 37 degrees C in 5% CO2, cells are loaded with 23nl of test compound from the compound library (as well as dopamine controls) using a 1536 pintool and incubated at 37 degrees C for 90 minutes. Two microliters of DiscoveRx reagent is then added to all cells, and they are incubated for an additional 30 - 60 minutes at room temperature. Following incubation, luminescence is measured on a ViewLux CCD-based luminometer reader using a 20 sec exposure time.
# % is scaled to controls: 0 for no effect and ±100 for the full control effect.
# D(3) dopamine receptor (Homo sapiens), sequence (P35462 whole entry, looked up): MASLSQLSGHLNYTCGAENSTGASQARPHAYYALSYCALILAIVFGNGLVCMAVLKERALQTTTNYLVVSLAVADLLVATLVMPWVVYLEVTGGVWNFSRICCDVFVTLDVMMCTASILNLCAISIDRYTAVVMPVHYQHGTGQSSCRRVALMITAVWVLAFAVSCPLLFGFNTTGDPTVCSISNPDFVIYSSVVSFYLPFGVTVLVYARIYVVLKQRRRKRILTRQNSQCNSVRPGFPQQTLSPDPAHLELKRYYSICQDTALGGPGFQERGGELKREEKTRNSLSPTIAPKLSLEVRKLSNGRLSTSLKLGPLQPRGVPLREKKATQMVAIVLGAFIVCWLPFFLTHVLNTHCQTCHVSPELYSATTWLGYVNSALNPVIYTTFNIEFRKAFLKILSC
row,SMILES,"max response, negative = inhibition"
1,CCCCCCN1CCN(C2CN(Cc3cn(Cc4ccc(F)cc4)nn3)S(=O)(=O)C2)CC1 (stereo not drawn),3.43%
2,COc1ccc(C(CNC(=O)CSc2ccccc2)N2CCOCC2)cc1 (stereo not drawn),19.6%
3,O=C(/C=C/Sc1ncn[nH]1)c1ccc(Cl)cc1,-50.9% (active)
4,Cc1nnc(SCCCn2c(N3CCCCC3)nc3c2c(=O)[nH]c(=O)n3C)s1,17.6%
5,COc1c(O)ccc2c1CN1CCc3cc4c(cc3C1C2)OCO4 (stereo not drawn),-123% (active)
6,Nc1nnc(SCC(=O)Nc2ccc3nc(SCC(=O)Nc4ccccc4)sc3c2)s1,0.758%
7,CCOc1ccccc1OCC(=O)Nc1ccccc1C(=O)NC1CC1,2%
8,COc1cc(-c2nnc(NC(=O)CS(=O)(=O)c3ccc(Cl)cc3)o2)cc(OC)c1OC,-6.21%
9,CCc1cc(C(=O)c2ccc(OC)cc2)c(NC(=O)CN2CCN(C)CC2)s1,-7.92%
10,COc1ccccc1CN(C)c1nnnn1-c1ccccc1,6.89%
11,CCOC(=O)N1CCN(C(=O)C[C@@H]2C[C@@]3(C(=O)OC)CC(C)(C)CC=C3N(Cc3ccco3)C2=O)CC1,-6.32%
12,O=C(OCc1cn([C@H]2C[C@H](c3ccccc3)N(C(=O)c3cccs3)C[C@@H]2O)nn1)c1ccccc1,-25.2%
13,CCOC(=O)c1[nH]c2ccc(OC)cc2c1NC(=O)CCN1CCN(Cc2ccccc2)CC1,-54.8% (active)
14,COc1ccc(NC(=O)C2Cc3c(-c4ccc(Cl)cc4)ccnc3O2)cc1 (stereo not drawn),28.4%
15,Cc1cc(C)cc(NC(=O)C2CCCN2S(=O)(=O)c2cccc3cccnc23)c1 (stereo not drawn),-1.4%
16,COC(=O)c1ccc2nc(-c3ccc(C)cc3)c(Cc3ccc(OC)cc3C)n2c1,0.363%
17,CCc1nc2ccc(C(=O)N3CCC(O)(Cc4ccccc4)CC3)cn2c1N(C)C(=O)Cc1ccccc1,-22.4%
18,O=C(CSc1nnc(-c2ccco2)n1-c1ccccc1)NCCc1ccccc1,-54.3% (active)
19,CN1CCN(CCC(=O)N/N=C/C=C2\N(C)c3ccccc3C2(C)C)CC1,-23.3%
20,Oc1ccc(N=Nc2nccs2)c(O)c1,-73.7% (active)
21,Oc1[nH]c2ccccc2c1N=Nc1c(F)c(F)c(F)c(F)c1F,17.9%
22,Cc1cc(OCC(=O)Nc2nccs2)c2c(C)c(C)c(=O)oc2c1,52.2%

row,SMILES,"max response, negative = inhibition"
1,Cc1cccc(N2C(=O)N3[C@H](c4ccc(F)cc4)[C@@H]4C(=O)N(C5CCCCC5)C(=O)[C@@H]4[C@]3(Cc3ccccc3)C2=O)c1,-58.6% (active)
2,Cc1ccc(-n2c(O)c(C=Nc3ccc(S(=O)(=O)Nc4ncccn4)cc3)c3ccccc3c2=O)cc1C,1.71%
3,Cc1ccc(S(=O)(=O)N2C[C@H]3n4c(=O)ccc(=O)n4C[C@H](OC(=O)NC4CCCC4)[C@@]3(O)C2)cc1,10.7%
4,Cc1ccc(S(=O)(=O)N2CCCCC2)cc1NC(=O)CCNC(=O)c1ccccc1Cl,25.5%
5,CCc1nc2c(OCC(=O)C(C)(C)C)cccn2c1N(C)C(=O)c1ccccc1F,-24.2%
6,CN(C(=O)CN1CCN(c2cc(-c3ccc(OCc4ccccc4)cc3)ncn2)CC1)c1ccccc1,49%
7,N#Cc1ccc(C(C(=O)NCc2ccccc2)n2c(=O)c(-c3ccco3)nc3ccccc32)cc1 (stereo not drawn),-4.27%
8,CCc1ccc(OC2(C)CCN(CCOc3ccc(C)cc3)C2)cc1 (stereo not drawn),-75% (active)
9,Clc1nc(NC2CCCC2)nc(N2CCOCC2)n1,16.5%
10,Cc1cc(=O)oc2cc(NC(=O)C(C)Oc3ccccc3)ccc12 (stereo not drawn),18.8%
11,O=S1(=O)CC(N2CCN(c3ccccn3)CC2)CN1Cc1ccc(F)cc1 (stereo not drawn),7.7%
12,COC(=O)[C@]12CCCCC=C1N(Cc1ccccc1)C(=O)[C@H](CC(=O)NCc1ccc(C)o1)C2,0.174%
13,CCc1nc2c(OCc3ccccc3)cccn2c1N(C)C(=O)c1ccco1,-0.512%
14,OCCC#Cc1ccc(N2C(c3ccsc3)=Cc3ccc(F)cc3C2c2c[nH]c3ccccc23)cc1 (stereo not drawn),-3.75%
15,Cc1ccc(N2CCN(S(=O)(=O)c3ccc(F)cc3)CC2)c(C)c1,-54.7% (active)
16,Cc1cc(C)n2c(Nc3c(C)cccc3C)c(CCc3ccccc3)nc2n1,18.8%
17,COc1ccc(-c2nc(CS(=O)CC(=O)NCc3ccccc3)c(C)o2)cc1OC (stereo not drawn),-17%
18,COc1cc(C(=O)CCc2ccc3c(c2)OCO3)cc(OC)c1OC,-2.22%
19,COc1ccc(-c2cc3nc(NCCOc4ccccc4)ccn3n2)cc1,35.5%
20,CCCNC(=O)C1(C)CCCN(C(=O)c2cccc(OC(C)=O)c2C)C1 (stereo not drawn),9.36%
21,C=CCN1CCN(c2ccncc2S(=O)(=O)N2CCN(C)CC2)CC1,26.6%
22,CS(=O)(=O)/C(C#N)=C/c1cccn1S(=O)(=O)c1ccc([N+](=O)[O-])cc1,-13.9%

row,SMILES,"max response, negative = inhibition"
1,CCN(CC)S(=O)(=O)c1cc([N+](=O)[O-])ccc1N=Nc1c(O)n(C)c2ccccc12,3.23%
2,CSc1ncnc2c1ncn2CCCNCC1CCCCC1,-105% (active)
3,COc1cccc(-c2cc3nc(NCCOc4ccccc4Cl)n(C)c(=O)c3s2)c1,18.3%
4,COc1ccc(-c2cc(=O)oc3cc(OCC(=O)N(C)C4CCS(=O)(=O)C4)ccc23)cc1 (stereo not drawn),-51.8% (active)
5,COc1ccc(NC(=O)[C@H](NC(=O)[C@@H]2Cc3ccccc3CN2)c2ccccc2)cc1,-97.8% (active)
6,Cc1cccc(OCC(O)CN2CCN(S(=O)(=O)c3ccc(C)cc3C)CC2)c1 (stereo not drawn),-9.79%
7,O=C(NCc1ccc2c(c1)OCO2)c1cc2c(s1)CS(=O)(=O)C2,-163% (active)
8,CC(C)(O)C1=C[N+](=O)CC=C1,-16.9%
9,CCC(C(=O)NC1CCCC1)N(C(=O)Cn1nnc(-c2ccc(C)o2)n1)c1ccc(OC)c(OC)c1 (stereo not drawn),8.45%
10,Cc1cccc(CN2CCN(C3CN(Cc4cn(Cc5cc(C)cc(C)c5)nn4)S(=O)(=O)C3)CC2)c1 (stereo not drawn),0.506%
11,O=[N+]([O-])c1ccc(N(CCO)Cc2ccccc2)c([N+](=O)[O-])c1,5.91%
12,C[C@@H]1CN([C@@H](C)CO)C(=O)CCCn2cc(nn2)CO[C@H]1CN(C)S(=O)(=O)c1ccc(-n2cccn2)cc1,-5.35%
13,CC(C)C1Cc2[nH][nH]c(=O)c2C(c2ccc(Cl)cc2)O1 (stereo not drawn),-0.765%
14,COc1cc(CN2CC(C)CC(C)C2)cc([N+](=O)[O-])c1O (stereo not drawn),17.6%
15,COc1ccc2cc(C3=CC(=O)C[C@H](c4ccc5c(c4)OCO5)C3)ccc2c1,6.05%
16,CC(C)c1csc(CN2CCC(CO)(Cc3ccccc3)CC2)n1,-22%
17,Fc1cccc(Cc2c(-c3cccc(Cl)c3)nc3ccc(Br)cn23)c1,12.6%
18,FC(F)(F)Oc1ccccc1C(c1nnnn1C1CCCCC1)N1CCN(C/C=C/c2ccccc2)CC1 (stereo not drawn),-77.9% (active)
19,Nc1[nH]c(C(=O)c2ccccc2)c(-c2ccc(Br)cc2)c1C(=O)NC1CC1,6.89%
20,CCCCC[C@H](C)N1C[C@@H](COCc2ccccc2)Oc2cc(N3CCC[C@@H]3CO)ccc2S1(=O)=O,8.76%
21,O=C(CCN1CCCCC1)N=Nc1c(O)[nH]c2ccccc12,-96.3% (active)
22,CCCC(=O)N1CCC1(C)C(=O)NS(=O)(=O)c1ccc(Cl)cc1 (stereo not drawn),3.58%

row,SMILES,"max response, negative = inhibition"
1,CC(C)C[C@@H]1COc2cc(N3CCC[C@@H]3CO)ccc2S(=O)(=O)N1,18.9%
2,CCc1ccccc1NC(=O)CSc1nnc([C@@H](NC(=O)OC(C)(C)C)C(C)CC)o1 (stereo partly drawn),-1.74%
3,Cc1ccc(CN2CCN(Cc3cccc(C)n3)CC2CCO)cc1 (stereo not drawn),-24.5%
4,CCC1CCC/C1=N\NC(=O)c1ccc(Cl)cc1 (stereo not drawn),-14%
5,O=CNc1cc(-c2ccc(C(=O)N3CCOCC3)cc2)cn2c(-c3ccc(F)cc3)cnc12,-24.2%
6,COc1ccc([C@H]2CC(=O)C[C@@H](CCn3cc(CC4CCCC4)nn3)O2)cc1,5.27%
7,COc1ccccc1CC1(C)C(=O)Nc2ccc(OC(F)(F)F)cc21 (stereo not drawn),-16.9%
8,O=C(N/N=C/c1ccc(Cl)cc1)c1nc2ccc([N+](=O)[O-])cc2c(=O)[nH]1,9.98%
9,CC1(C(=O)NS(=O)(=O)c2ccc(C#N)cc2)CCN1C(=O)CC1CCCC1 (stereo not drawn),-19%
10,Cn1cc(Cl)c(C(=O)NNC(=S)Nc2cccc(Cl)c2)n1,-24.3%
11,Cc1cccc(N2C(=O)CC(SC(N)=Nc3ccccc3)C2=O)c1 (stereo not drawn),-1.29%
12,CC(=O)N1Cc2cc(C(=O)NCc3cccc(F)c3)nc(-c3cccc(C4=CCCCC4)c3)c2[C@H]1CCO,40.6%
13,CC1CCCCN1S(=O)(=O)c1ccc(S(=O)(=O)N(CC(=O)Nc2ccccc2)Cc2cccs2)cc1 (stereo not drawn),28.7%
14,CCCc1nc2c3ccccc3ccn2c1Cc1ccccc1C(F)(F)F,-26.6%
15,O=C(CCl)Nc1ccc(Sc2ccc(NC(=O)CCl)cc2)cc1,-60.1% (active)
16,COc1ccc(CCNC(=O)c2cc3sccc3n2C)cc1OC,-72% (active)
17,COc1cc(OC)cc(C2=Cc3ccccc3C(CC(=O)c3ccco3)N2c2ccc(-c3cnc(OC)nc3)cc2)c1 (stereo not drawn),41.4%
18,COC(=O)C[C@H]1C=C[C@@H](NS(=O)(=O)c2ccc(C)cc2)[C@@H](CO)O1,14.9%
19,COc1ccc2c(c1)c(=Cc1ccc(N(C)C)cc1)c1cc(-c3ccccc3)[n+](C)n12,-65.2% (active)
20,O=S(=O)(c1ccc(Cl)cc1)c1nc(-c2ccccc2F)oc1NCCN1CCOCC1,-10.5%
21,Cc1c(NS(=O)(=O)c2ccc(NC3CCCC3)c([N+](=O)[O-])c2)c(=O)n(-c2ccccc2)n1C,-21.5%
22,CCCNC(=O)C1CC(=O)N(c2ccc(OCc3ccccc3)cc2)C1 (stereo not drawn),0%
